Assay results from the supplement of paper PMC10849652.
Targets with a hit are over-represented here; the source holds about 7,900 in all. About 0.6% of all pairs of compound and target were hits.

Columns and labels:
Test in all cases: log2 fold change, soluble protein after heating vs DMSO (PISA); higher = thermal stabilisation; K562 cells, 10 uM, 30 min; active = over 0.2 and 3.5 SD of the protein, either way, in both replicates (recomputed)
saracatinib = compound: CN1CCN(CCOc2cc(OC3CCOCC3)c3c(Nc4c(Cl)ccc5c4OCO5)ncnc3c2)CC1 [saracatinib]
Procedure, shortened: (§1)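 For each measurement, 10 μM compound was applied for 30 min to K562 cells at 2×10^6 cells/mL. Aliquots were heated for 3 min across 48°C-58°C, pooled, and extracted in PBS with 0.5% NP-40 at 4°C; the supernatant after 21,000xg for 90 min was soluble protein. This was quantified by TMTpro 16plex LC-MS/MS with channel sums equalised, and thermal stability was reported relative to control samples from duplicates, on a log2 fold-change scale.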

sotrastaurin = compound: CN1CCN(c2nc(C3=C(c4c[nH]c5ccccc45)C(=O)NC3=O)c3ccccc3n2)CC1 [sotrastaurin]
Procedure, shortened: as §1

alvocidib = compound: CN1CC[C@H](c2c(O)cc(O)c3c(=O)cc(-c4ccccc4Cl)oc23)[C@H](O)C1 [alvocidib]
Procedure, shortened: as §1

Tubastatin A = compound: CN1CCc2c(c3ccccc3n2Cc2ccc(C(=O)NO)cc2)C1 [Tubastatin A]
Procedure, shortened: as §1

[1] = compound: CNC(=O)C1=CC=CC=C1NC2=NC(=NC=C2Cl)NC3=C(C=C(C=C3)N4CCOCC4)OC
Procedure, shortened: as §1

defactinib = compound: CNC(=O)c1ccc(Nc2ncc(C(F)(F)F)c(NCc3nccnc3N(C)S(C)(=O)=O)n2)cc1 [defactinib]
Procedure, shortened: as §1

rucaparib = compound: CNCc1ccc(-c2[nH]c3cc(F)cc4c3c2CCNC4=O)cc1 [rucaparib]
Procedure, shortened: as §1

[2] = compound: CNc1nc(-c2ccc3c(N)n[nH]c3c2)cc(N2C[C@@H](C(=O)NC3CCCCC3)CC[C@H]2C)n1
Procedure, shortened: as §1

encorafenib = compound: COC(=O)N[C@@H](C)CNc1nccc(-c2cn(C(C)C)nc2-c2cc(Cl)cc(NS(C)(=O)=O)c2F)n1 [encorafenib]
Procedure, shortened: as §1

[3] = compound: COC(=O)[C@H](CCSC)NC(=O)C1=C(C=C(C=C1)NC[C@H](CS)N)C2=CC=CC=C2
Procedure, shortened: as §1

[4] = compound: COC1=CC=C(C=C1)CN2C=CC3=C2C=C(C=C3)C(=O)NO
Procedure, shortened: as §1

filanesib = compound: CON(C)C(=O)N1N=C(c2cc(F)ccc2F)S[C@@]1(CCCN)c1ccccc1 [filanesib]
Procedure, shortened: as §1

zotarolimus = compound: CO[C@H]1C[C@@H]2CC[C@@H](C)[C@@](O)(O2)C(=O)C(=O)N2CCCC[C@H]2C(=O)O[C@H]([C@H](C)C[C@@H]2CC[C@H](n3cnnn3)[C@H](OC)C2)CC(=O)[C@H](C)/C=C(\C)[C@@H](O)[C@@H](OC)C(=O)[C@H](C)C[C@H](C)/C=C/C=C/C=C/1C [zotarolimus]
Procedure, shortened: as §1

idasanutlin = compound: COc1cc(C(=O)O)ccc1NC(=O)[C@@H]1N[C@@H](CC(C)(C)C)[C@](C#N)(c2ccc(Cl)cc2F)[C@H]1c1cccc(Cl)c1F [idasanutlin]
Procedure, shortened: as §1

alisertib = compound: COc1cc(Nc2ncc3c(n2)-c2ccc(Cl)cc2C(c2c(F)cccc2OC)=NC3)ccc1C(=O)O [alisertib]
Procedure, shortened: as §1

[5] = compound: COc1cc2nc(-c3cc(F)ccc3O)nc(N[C@@H]3CNC[C@H]3C(C)(C)O)c2cc1OC
Procedure, shortened: as §1

gefitinib = compound: COc1cc2ncnc(Nc3ccc(F)c(Cl)c3)c2cc1OCCCN1CCOCC1 [gefitinib]
Procedure, shortened: as §1

[6] = compound: COc1cccc2cc(-c3nc([C@H]4CC[C@H](C(=O)O)CC4)n4ncnc(N)c34)[nH]c12
Procedure, shortened: as §1

lapatinib = compound: CS(=O)(=O)CCNCc1ccc(-c2ccc3ncnc(Nc4ccc(OCc5cccc(F)c5)c(Cl)c4)c3c2)o1 [lapatinib]
Procedure, shortened: as §1

pictilisib = compound: CS(=O)(=O)N1CCN(Cc2cc3nc(-c4cccc5[nH]ncc45)nc(N4CCOCC4)c3s2)CC1 [pictilisib]
Procedure, shortened: as §1

Measured: log2 fold change

SESN2 (UniProt P58004)
Chain of UniProt P58004 (P58004 whole entry, looked up): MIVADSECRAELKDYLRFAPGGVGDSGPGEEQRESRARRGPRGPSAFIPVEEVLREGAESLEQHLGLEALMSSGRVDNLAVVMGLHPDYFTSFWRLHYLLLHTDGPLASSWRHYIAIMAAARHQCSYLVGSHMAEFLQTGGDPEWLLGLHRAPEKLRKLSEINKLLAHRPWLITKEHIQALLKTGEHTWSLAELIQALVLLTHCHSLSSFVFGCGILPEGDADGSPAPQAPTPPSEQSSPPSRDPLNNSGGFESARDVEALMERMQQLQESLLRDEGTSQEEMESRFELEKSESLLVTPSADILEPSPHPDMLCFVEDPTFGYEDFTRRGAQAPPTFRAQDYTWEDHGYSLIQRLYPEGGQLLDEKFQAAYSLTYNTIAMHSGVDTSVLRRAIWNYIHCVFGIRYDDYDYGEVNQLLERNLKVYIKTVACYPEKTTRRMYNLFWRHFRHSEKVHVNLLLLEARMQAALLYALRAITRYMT
inactive: saracatinib -0.009 | sotrastaurin -0.222 | alvocidib -0.147 | Tubastatin A 0.131 | [1] 0.039 | defactinib -0.229 | rucaparib 0.044 | [2] 0.09 | encorafenib 0.041 | [3] -0.121 | [4] 0.013 | filanesib -0.174 | zotarolimus 0.099 | idasanutlin -0.107 | alisertib -0.005 | [5] -0.112 | gefitinib 0.08 | [6] -0.085 | lapatinib 0.25 | pictilisib 0.167

RDH13 (UniProt Q8NBN7)
Chain of UniProt Q8NBN7 (Q8NBN7 whole entry, looked up): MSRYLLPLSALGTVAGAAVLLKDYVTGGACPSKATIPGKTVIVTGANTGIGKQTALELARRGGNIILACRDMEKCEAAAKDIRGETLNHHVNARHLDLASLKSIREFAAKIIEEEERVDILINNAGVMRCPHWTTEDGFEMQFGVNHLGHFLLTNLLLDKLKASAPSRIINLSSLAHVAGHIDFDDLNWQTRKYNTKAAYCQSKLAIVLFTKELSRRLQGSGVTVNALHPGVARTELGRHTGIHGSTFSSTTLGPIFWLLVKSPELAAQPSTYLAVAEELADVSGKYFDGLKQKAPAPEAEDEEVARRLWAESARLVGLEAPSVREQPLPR
inactive: saracatinib -0.084 | sotrastaurin 0.027 | alvocidib -0.097 | Tubastatin A -0.063 | [1] -0.062 | defactinib -0.043 | rucaparib 0.029 | [2] 0.016 | encorafenib 0.014 | [3] -0.016 | [4] 0.056 | filanesib -0.135 | zotarolimus 0.072 | idasanutlin -0.019 | alisertib -0.005 | [5] -0.064 | gefitinib 0.018 | [6] 0.084 | lapatinib 0 | pictilisib 0.042

RPP14 (UniProt O95059)
Chain of UniProt O95059 (O95059 whole entry, looked up): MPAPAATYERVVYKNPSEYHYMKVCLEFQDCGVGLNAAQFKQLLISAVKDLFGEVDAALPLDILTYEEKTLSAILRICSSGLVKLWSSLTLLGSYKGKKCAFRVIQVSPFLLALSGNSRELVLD
inactive: saracatinib 0.064 | sotrastaurin -0.01 | alvocidib 0.007 | Tubastatin A 0.059 | [1] -0.039 | defactinib 0.012 | rucaparib 0.004 | [2] -0.029 | encorafenib 0.046 | [3] -0.034 | [4] -0.006 | filanesib 0.046 | zotarolimus 0.004 | idasanutlin -0.038 | alisertib -0.051 | [5] -0.053 | gefitinib -0.022 | [6] 0.047 | lapatinib 0.042 | pictilisib -0.19

SAMSN1 isoform 3 (UniProt Q9NSI8)
Chain of UniProt Q9NSI8 (Q9NSI8 whole entry, looked up): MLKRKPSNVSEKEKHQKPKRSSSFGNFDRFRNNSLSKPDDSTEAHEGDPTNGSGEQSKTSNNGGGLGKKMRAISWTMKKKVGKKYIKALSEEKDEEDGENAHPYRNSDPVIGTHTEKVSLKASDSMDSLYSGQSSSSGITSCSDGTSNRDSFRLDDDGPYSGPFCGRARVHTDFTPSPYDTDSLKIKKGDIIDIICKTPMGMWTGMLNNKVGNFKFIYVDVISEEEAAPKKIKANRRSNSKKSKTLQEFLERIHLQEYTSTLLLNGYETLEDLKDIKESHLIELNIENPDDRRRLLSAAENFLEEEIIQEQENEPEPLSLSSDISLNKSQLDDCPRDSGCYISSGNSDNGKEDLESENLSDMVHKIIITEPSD
inactive: saracatinib -0.023 | sotrastaurin -0.081 | alvocidib -0.058 | Tubastatin A 0.036 | [1] 0.002 | defactinib -0.051 | rucaparib -0.003 | [2] -0.029 | encorafenib 0.046 | [3] 0.024 | [4] 0.013 | filanesib -0.021 | zotarolimus 0.034 | idasanutlin -0.026 | alisertib 0.007 | [5] -0.001 | gefitinib 0.007 | [6] -0.029 | lapatinib -0.009 | pictilisib -0.001

SLC1A5 (UniProt Q15758)
Chain of UniProt Q15758 (Q15758 whole entry, looked up): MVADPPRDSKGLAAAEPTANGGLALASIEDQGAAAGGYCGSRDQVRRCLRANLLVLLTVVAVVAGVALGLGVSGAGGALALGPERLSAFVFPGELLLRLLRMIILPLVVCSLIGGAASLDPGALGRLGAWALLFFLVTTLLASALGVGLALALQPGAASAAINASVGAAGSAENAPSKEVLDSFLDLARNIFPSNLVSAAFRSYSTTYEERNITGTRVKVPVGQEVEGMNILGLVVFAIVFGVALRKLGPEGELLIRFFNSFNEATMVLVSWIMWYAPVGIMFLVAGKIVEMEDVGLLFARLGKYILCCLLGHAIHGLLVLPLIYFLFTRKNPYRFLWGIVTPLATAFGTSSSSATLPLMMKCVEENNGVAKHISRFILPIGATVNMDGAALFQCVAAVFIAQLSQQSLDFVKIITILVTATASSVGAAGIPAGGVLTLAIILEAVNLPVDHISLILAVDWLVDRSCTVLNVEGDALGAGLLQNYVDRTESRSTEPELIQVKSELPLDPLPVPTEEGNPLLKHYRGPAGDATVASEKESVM
inactive: saracatinib 0 | sotrastaurin 0.064 | alvocidib -0.027 | Tubastatin A -0.023 | [1] -0.09 | defactinib -0.01 | rucaparib -0.015 | [2] 0.033 | encorafenib -0.045 | [3] 0.058 | [4] -0.048 | filanesib 0.071 | zotarolimus -0.052 | idasanutlin 0.031 | alisertib -0.126 | [5] 0.058 | gefitinib 0.023 | [6] 0.095 | lapatinib -0.01 | pictilisib 0.024

RNASEH2A (UniProt O75792)
Chain of UniProt O75792 (O75792 whole entry, looked up): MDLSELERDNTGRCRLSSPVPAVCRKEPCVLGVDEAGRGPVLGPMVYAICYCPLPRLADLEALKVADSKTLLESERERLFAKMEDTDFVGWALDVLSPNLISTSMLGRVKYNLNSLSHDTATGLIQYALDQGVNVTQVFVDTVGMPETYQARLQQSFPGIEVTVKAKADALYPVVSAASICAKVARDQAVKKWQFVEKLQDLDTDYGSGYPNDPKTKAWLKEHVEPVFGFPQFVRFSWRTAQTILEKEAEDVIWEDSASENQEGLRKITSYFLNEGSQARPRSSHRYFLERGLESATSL
inactive: saracatinib -0.071 | sotrastaurin 0.029 | alvocidib -0.107 | Tubastatin A 0.033 | [1] 0.029 | defactinib 0.117 | rucaparib 0.018 | [2] 0.033 | encorafenib -0.003 | [3] 0.096 | [4] 0.029 | filanesib -0.005 | zotarolimus 0.034 | idasanutlin -0.007 | alisertib -0.016 | [5] 0.049 | gefitinib -0.013 | [6] 0.031 | lapatinib -0.029 | pictilisib 0.234

SLBP (UniProt Q14493)
Chain of UniProt Q14493 (Q14493 whole entry, looked up): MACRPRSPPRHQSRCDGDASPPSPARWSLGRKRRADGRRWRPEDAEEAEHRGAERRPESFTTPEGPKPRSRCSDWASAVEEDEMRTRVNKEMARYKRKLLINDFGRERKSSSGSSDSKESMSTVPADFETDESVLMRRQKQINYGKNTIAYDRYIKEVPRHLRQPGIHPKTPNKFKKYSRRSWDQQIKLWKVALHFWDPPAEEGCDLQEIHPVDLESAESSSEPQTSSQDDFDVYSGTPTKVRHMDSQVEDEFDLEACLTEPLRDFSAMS
inactive: saracatinib -0.083 | sotrastaurin -0.077 | alvocidib -0.091 | Tubastatin A 0.117 | [1] 0.113 | defactinib -0.128 | rucaparib -0.158 | [2] 0.02 | encorafenib 0.113 | [3] 0 | [4] -0.148 | filanesib -0.035 | zotarolimus 0.112 | idasanutlin 0.224 | alisertib -0.152 | [5] -0.199 | gefitinib 0.034 | [6] 0.077 | lapatinib 0.004 | pictilisib 0.05

RIC8A isoform 3 (UniProt Q9NPQ8)
Chain of UniProt Q9NPQ8 (Q9NPQ8 whole entry, looked up): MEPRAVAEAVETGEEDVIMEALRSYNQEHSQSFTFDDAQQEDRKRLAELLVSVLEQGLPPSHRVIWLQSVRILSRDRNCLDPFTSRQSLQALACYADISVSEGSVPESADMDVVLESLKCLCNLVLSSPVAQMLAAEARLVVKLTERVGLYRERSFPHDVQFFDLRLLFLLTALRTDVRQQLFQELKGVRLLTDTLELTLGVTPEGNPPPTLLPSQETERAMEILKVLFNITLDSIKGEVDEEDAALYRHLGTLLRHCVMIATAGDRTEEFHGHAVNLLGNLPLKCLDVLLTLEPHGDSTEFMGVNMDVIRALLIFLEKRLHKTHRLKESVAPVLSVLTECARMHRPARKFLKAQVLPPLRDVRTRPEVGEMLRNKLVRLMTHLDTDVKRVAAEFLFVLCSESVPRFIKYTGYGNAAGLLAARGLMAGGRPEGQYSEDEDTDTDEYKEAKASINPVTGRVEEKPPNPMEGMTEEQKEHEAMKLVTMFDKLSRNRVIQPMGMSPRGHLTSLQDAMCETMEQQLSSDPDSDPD
inactive: saracatinib 0.008 | sotrastaurin -0.223 | alvocidib -0.157 | Tubastatin A 0.108 | [1] -0.096 | defactinib -0.175 | rucaparib 0.198 | [2] -0.087 | encorafenib 0.287 | [3] -0.12 | [4] -0.007 | filanesib -0.046 | zotarolimus -0.058 | idasanutlin -0.032 | alisertib 0.159 | [5] -0.095 | gefitinib 0.043 | [6] 0.009 | lapatinib 0.001 | pictilisib -0.002
